GDH-TPI counter: counter-screen for M. tuberculosis FBA inhibitors: GDH-TPI coupled enzymes. inhibition, % at 4.8 µM. 360,000 compounds, 1.2% hits. GDH-TPI coupled enzyme counterscreen, NADH absorbance; in the data active = inhibition above about 30%;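 note: 0% = DMSO wells and 100% = wells lacking the enzyme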
Mtb UGM inh: inhibitors of M. tuberculosis UDP-galactopyranose mutase. P9WIQ1. purified UGM, fluorescence polarization probe displacement. inhibition, % at 10 µM. 320,000 compounds, 0.06% hits; in the data active = inhibition above about 10%, passing the limit was not always enough
Mtb FBA inh: inhibits M. tuberculosis FBA enzyme; P9WQA3; purified M. tuberculosis FBA, fluorescence read-out; inhibition, % at 1 µM; 360,000 compounds, 2.3% hits; in the data active = inhibition above about 27%;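 note: 0% = vehicle and 100% = reference inhibitor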
Target sequence (P9WQA3 whole entry, looked up): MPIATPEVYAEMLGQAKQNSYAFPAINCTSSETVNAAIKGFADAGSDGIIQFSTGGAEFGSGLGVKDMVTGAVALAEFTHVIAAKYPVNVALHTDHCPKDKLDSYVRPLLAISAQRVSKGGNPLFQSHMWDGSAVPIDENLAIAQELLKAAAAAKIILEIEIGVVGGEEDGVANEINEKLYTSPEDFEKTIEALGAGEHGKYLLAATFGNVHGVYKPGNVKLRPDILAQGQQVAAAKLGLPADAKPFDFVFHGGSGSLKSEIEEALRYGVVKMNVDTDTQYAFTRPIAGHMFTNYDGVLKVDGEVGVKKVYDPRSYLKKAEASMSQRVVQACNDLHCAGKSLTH
Mtb bLac sens: beta-lactam sensitization of Mtb H37Rv; M. tuberculosis H37Rv growth with meropenem, percent inhibition; inhibition, % at 25 µM; 330,000 compounds, 0.27% hits; AID 434955; call rule not given here;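 note: growth measured after seven days incubation then overnight dye step; 0% = bacteria only wells and 100% = bacteria with antibiotic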
Rv3671c protease: Rv3671c (M. tuberculosis) protease inhibition; 320,000 compounds, 0.048% hits; inhibition, % at 5.96 µM; AID 2606; in the data active = inhibition above about 38%;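 note: extracellular domain of Rv3671c used as enzyme; 0% = enzyme with DMSO and 100% = no enzyme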
Target sequence (P9WHR9 whole entry, looked up, the tested form may be a part): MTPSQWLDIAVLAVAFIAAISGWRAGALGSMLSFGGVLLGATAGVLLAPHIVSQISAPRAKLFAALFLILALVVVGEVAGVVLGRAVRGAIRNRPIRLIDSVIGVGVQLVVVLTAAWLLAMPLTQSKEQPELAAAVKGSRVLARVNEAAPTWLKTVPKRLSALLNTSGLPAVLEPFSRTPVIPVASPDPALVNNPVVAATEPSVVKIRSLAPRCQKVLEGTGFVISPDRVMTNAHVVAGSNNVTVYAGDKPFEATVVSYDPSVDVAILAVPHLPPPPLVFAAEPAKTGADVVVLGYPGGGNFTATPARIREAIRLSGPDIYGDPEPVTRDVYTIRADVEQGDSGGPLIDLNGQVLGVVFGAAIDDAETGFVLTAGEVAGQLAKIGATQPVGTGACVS
RecA splice inh: inhibitors of M. tuberculosis RecA intein splicing. inhibition, % (no concentration beside the values). P9WHJ3. 290,000 compounds, 0.75% hits. cell-free RecA intein splicing, fluorescence. AID 2221; in the data active = inhibition above about 30%;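 note: 0% = vehicle wells and 100% = reference inhibitor control wells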
* hit, by the source's call; i = inactive; nt = no result shown; + = active, no number. Shown are actives, neighbours in structure and some others; about 4% of the full set was active somewhere.

SMILES | GDH-TPI counter | Mtb UGM inh | Mtb FBA inh | Mtb bLac sens | Rv3671c protease | RecA splice inh
Cn1c(NC(=O)c2ccccc2NC(=O)C(C)(C)C)nc2ccccc21 | 33.8* | -0.8 | 7.8 | 86.8 | 0.1 | 11.2
Cc1ccccc1N(CC(=O)NC1CCCCC1)C(=O)CCC(=O)Nc1nccs1 | -2.7 | 0.7 | 0.0 | -4.4 | -4.7 | -3.2
CCCCCn1c(-c2ccco2)nc2nc3ccccc3nc21 | 6.4 | -1.1 | + | 40.0 | -10.1 | -47.1
CCS(=O)(=O)NCCc1cc2cc(C)c(C)cc2[nH]c1=O | 31.1* | nt | 4.0 | nt | nt | nt
Cc1ccc(C(=O)/C=C/N(C)C)cn1 | 31.4* | 0.0 | -1.7 | -10.8 | -0.9 | 1.1
COc1cccc(C(=O)C2CCCN(C(=O)c3ccccn3)C2)c1 (stereo not drawn) | 2.7 | -3.9 | -3.5 | 8.8 | 1.0 | 0.7
Cc1c(O)c(CN2CCCC2)cc2c3c(c(=O)oc12)CCC3 | 14.7 | 1.9 | 198.3* | -10.0 | 5.3 | -393.2
COc1cc(C(=O)NCC(=O)N/N=C/c2ccc(-c3cccc([N+](=O)[O-])c3)o2)cc(OC)c1OC | 37.6* | -6.1 | -2.9 | 5.2 | 0.8 | -2.2
COC(=O)C1=C(O)/C(=C/c2ccc(OCC(=O)Nc3ccc(OC)cc3)cc2)N=C1C | 33.9* | nt | -0.5 | nt | nt | nt
CCc1nc2ccc(C(=O)N(CC)CCN(C)C)cn2c1N(CC)CCOC | 14.3 | nt | 6.9 | nt | nt | nt
CC(=O)OC(COc1ccccc1)Cn1cnc2cc(C)c(C)cc21 (stereo not drawn) | -2.2 | -3.3 | -0.6 | 1.0 | 2.5 | -0.2
O=C(Cn1cc(COc2ccc3ccc(=O)oc3c2)nn1)c1ccc(O)cc1 | 41.2* | nt | 7.4 | nt | nt | nt
C[C@H](CO)N1C[C@H](C)[C@@H](CN(C)Cc2ccc(F)cc2)Oc2ncc(Br)cc2C1=O | 9.3 | nt | -1.5 | nt | nt | nt
Cc1ccc(N2CC(C(=O)NCc3n[nH]c(=O)c4ccccc34)CC2=O)cc1 (stereo not drawn) | -4.2 | -2.9 | 0.2 | -2.2 | -4.5 | -3.4
Cc1cc2oc(=O)cc(CN3CCOCC3)c2cc1C(C)C | -0.4 | -2.0 | -1.7 | 0.8 | -8.4 | nt
Cc1cc(C)nc(NC(=O)/C=C/c2ccccc2Cl)c1 | 7.7 | 0.5 | 2.4 | 1.3 | -5.8 | -2.4
CCN(CC)c1nc2c(s1)C(=O)CC(C)(C)C2 | 35.2* | -2.1 | -2.5 | -9.9 | 4.2 | -0.7
CN(NC1OC(=O)c2ccccc21)c1ccc(Cl)cc1[N+](=O)[O-] (stereo not drawn) | 38.8* | 1.4 | -3.1 | -0.5 | -2.4 | 0.1
COCCn1c(SCC(=O)N(C)c2c(N)n(Cc3ccccc3)c(=O)[nH]c2=O)nnc1-c1cccc(C)c1 | -1.1 | -2.8 | -0.9 | -9.6 | 0.9 | -1.7
CCOC(=O)c1ccc(N2C(=O)C(O)=C(C(C)=O)C2c2ccc([N+](=O)[O-])cc2)cc1 (stereo not drawn) | 31.8* | 0.9 | -2.6 | 14.7 | 8.5 | 0.7
COc1cc(/C=C2\SC(=S)N(CC(=O)O)C2=O)ccc1OC(=O)c1ccco1 | 11.1 | -6.2 | -6.4 | 3.3 | -18.1 | 19.1
COc1ccc(/C=N/N2C(=O)c3ccccc3C2=O)cc1 | 7.0 | -1.0 | 3.4 | -0.7 | -2.0 | -0.3
COC(=O)c1ccc(CNc2ccc(C(C)=O)cc2)cc1 | nt | nt | -1.5 | nt | nt | nt
O=C(NCCc1cccnc1)C1CCC(=O)N(CCc2cccc(F)c2)C1 (stereo not drawn) | 1.0 | -2.5 | 5.2 | -1.1 | nt | 5.6
O=C(NCC12CC3CC(CC(C3)C1)C2)c1nc2ncccn2n1 | -14.7 | -0.3 | -0.1 | -13.7 | 0.8 | -2.5
SMILES | GDH-TPI counter | Mtb UGM inh | Mtb FBA inh | Mtb bLac sens | Rv3671c protease | RecA splice inh
O=C(CCCSc1nc(-c2ccco2)cc(C(F)(F)F)n1)NCc1cccs1 | 10.4 | 0.8 | -3.7 | 1.6 | -1.8 | nt
CCN(CC)C(=O)C1=C(C)N(Cc2ccccc2)C(=O)C(CC(=O)NC2CCCCC2)C1 (stereo not drawn) | 17.9 | nt | 0.7 | nt | nt | nt
Cc1nc2nc(-c3cccs3)[nH]c2cc1Br | 53.1* | 0.3 | 6.7 | -9.0 | -6.9 | 1.5
COCCn1c(SCC(=O)N2CCCC2)nnc1-c1ccoc1C | -8.1 | 4.6 | 129.7* | -3.0 | 3.4 | 0.0
COC(=O)Cc1c(C)c2ccc(OC(C)C)cc2oc1=O | 29.6 | -0.9 | + | 2.1 | -7.8 | 0.3
Cc1c(CC(=O)N[C@@H](C)C(=O)O)c(=O)oc2cc3c(cc12)CCC(C)(C)O3 | 26.4 | -1.8 | + | 10.4 | 7.0 | -1.3
O=c1c2ccccc2ccc2ccccc12 | 14.3 | 2.0 | 5.6 | 4.8 | 0.6 | nt
CC1=C(C#N)c2nc(N)c(C#N)c(C)c2/C1=C\c1ccc(C)cc1 | nt | 2.4 | nt | -2.3 | 6.2 | 33.2*
O=C1/C(=C/c2cccnc2)CC/C1=C\c1cccnc1 | 53.8* | -2.0 | -3.5 | -0.9 | -4.5 | 3.7
CC1(C)CC(=O)C2=C(C1)Nc1[nH]c(=S)[nH]c(=O)c1C2c1ccccc1 (stereo not drawn) | 7.3 | 2.0 | 4.3 | -7.8 | 2.3 | 0.1
CS(=O)(=O)Nc1ccc(-c2cccc3nccn23)cc1 | 8.8 | nt | 161.6* | nt | nt | nt
CCOC(=O)c1[nH]c2ccc(OC)cc2c1NC(=O)NC(C)C | 2.3 | 0.1 | 34.8* | 4.0 | -2.7 | -2.5
Clc1ccc2oc(-c3ccccc3)nc2c1 | 5.2 | 1.1 | 2.3 | -2.3 | 0.9 | 1.1
Cc1cccn2c(=O)c3cc(C(=O)NCC4CCCO4)c(=N)n(C4CCCC4)c3nc12 (stereo not drawn) | 10.9 | 1.3 | + | 3.3 | 4.0 | i
COC(=O)C1=CN(c2cc(C)cc(C)c2)C=C(C(=O)OC)C1c1ccc(OC)c(O)c1 | 7.6 | 2.1 | 5.2 | 9.9 | -6.4 | -5.6
Cc1ccc([C@@H]2C[C@H]3[C@@H](CN2S(=O)(=O)c2ccc(Cl)cc2)C(=O)C[C@@H](c2ccccc2)N3S(=O)(=O)c2ccc(C)cc2)cc1 | -12.3 | nt | 2.6 | nt | nt | nt
O=C(CN1CCN(c2cccc(C(F)(F)F)c2)CC1)N(C1CCCC1)C1CCS(=O)(=O)C1 (stereo not drawn) | -0.3 | 2.9 | -4.2 | -1.3 | -9.5 | nt
COC(=O)N/N=C/c1cc(N=Nc2ccccc2)ccc1O | 38.3* | 1.4 | -5.7 | 86.4 | 8.1 | 3.1
N=c1c(C(=O)NCc2ccco2)cc2c(=O)n3ccccc3nc2n1CCc1ccccc1 | 8.8 | -0.8 | 126.0* | 6.4 | -4.2 | -81.6
CCOC(=O)CSc1nc2c(sc(=S)n2Cc2ccco2)c(=O)n1-c1ccccc1 | 32.9* | 1.1 | -2.4 | -2.3 | -8.5 | 11.0
CCc1cc(=O)oc2c3c(cc(OCC(=O)NCc4ccco4)c12)OC(C)(C)CC3 | 22.6 | 0.3 | 154.4* | -8.7 | -6.7 | 7.1
CC(=O)c1cccc(N(CC(=O)Nc2ccccc2C(=O)N2CCCC2)S(C)(=O)=O)c1 | 0.0 | -1.4 | 2.2 | -4.2 | 0.9 | -0.6
O=C1NC(=S)N/C1=C\c1cccc([N+](=O)[O-])c1 | 33.5* | -1.2 | 0.1 | -1.1 | -1.3 | 0.4
CN(C)c1ccc(-c2cccc3nccn23)cc1 | 20.4 | nt | + | nt | nt | nt
CC1CN(Cc2c(O)ccc3c2oc(=O)c2ccccc23)CC(C)O1 (stereo not drawn) | 17.3 | 2.0 | 5.0 | -6.2 | 4.1 | -7.2
CCN(CC)CCn1c(SCC(=O)Nc2ccc(F)cc2)nc2c(sc3ccccc32)c1=O | nt | 1.5 | nt | 3.3 | -5.9 | 1.9
COc1ccc2cc(-c3ccccc3)c(=O)oc2c1 | 29.6 | 0.5 | + | -5.1 | 4.1 | -3.9

Source: PubChem
